# Reference: PubChem BioAssay AID1259343 (VanderVen Lab, College of Veterinary Medicine, Cornell …, 2017)
# The campaign covered roughly 6,200 compounds. About 2,900 (47%) were called active. The set was probably picked from earlier hits. Some of the results follow. A number with no mark means an inactive call. Cut-off read from the data, not from the text of the source: active = inhibition above about 50%; inactive = the rest.
# Experiment: Mycobacterium tuberculosis growth inhibition, primary screen (AID 1259343)
# Details: inhibition: at 10 µM, active compounds read high; outcome: 10 uM
row,Structure (SMILES),inhibition
1,O=C(NCCc1ccccc1)c1c(O)nc2sccn2c1=O,1.99%
2,CCC(C(=O)Nc1cc(C2CC2)nn1-c1nc(C)cc(=O)[nH]1)c1ccccc1 (stereo not drawn),100% (active)
3,CC1(C)CN(CC(=O)NCC(=O)N2CCCC2)c2cccc(Cl)c21,-12.8%
4,O=[N+]([O-])c1ccc(-c2nc(N=Nc3ccc(O)cc3)n[nH]2)cc1,84.3% (active)
5,C=C(C)CSc1nnc2c(n1)[nH]c1ccccc12,61.6% (active)
6,O=C(Cn1ccc(=O)[nH]c1=O)NNc1ccc(Cl)c(Cl)c1,97.2% (active)
7,CCSc1nnc(NC(=O)Cc2ccccc2Cl)s1,95.5% (active)
8,O=c1c(Oc2ccccc2F)coc2cc(O)ccc12,11.6%
9,CC(C(=O)Nc1ccc(C23CC4CC(CC(C4)C2)C3)cc1)n1cncn1 (stereo not drawn),95.9% (active)
10,CCOc1ccc(C(=O)Nc2cc(C)nn2-c2nc(C)cc(=O)[nH]2)cc1,102% (active)
11,NC(=O)C1CCN(C(=O)CCC2CCCC2)CC1,-28.4%
12,Cn1c(=NN=CC(Br)=Cc2ccccc2)sc2ccccc21,88.2% (active)
13,Cc1ccc(Oc2ccc3ncccc3c2N)c(Br)c1,14.7%
14,Nc1ccc2oc(-c3cccc(I)c3)nc2c1,60.4% (active)
15,Cc1cccc(CNC(=O)c2ccc(-c3ccc(Oc4ccccc4)cc3)s2)c1,82.4% (active)
16,c1ccc(Cc2nnc3sc(-c4ccco4)nn23)cc1,21.3%
17,CCNC(=O)c1ccc([N+](=O)[O-])o1,15.7%
18,CC(C)Oc1ncccc1CNC(=O)N1CCc2ccccc21,28.7%
19,Cc1ccc(NS(=O)(=O)c2ccc(Cl)cc2F)c(Cl)c1,73% (active)
20,O=C(NCCc1cccc(C(F)(F)F)c1)c1ccc(CSc2ncn[nH]2)o1,36.7%
21,C=CCNC(=S)Nc1ccc(Cl)cc1Cl,4.42%
22,O=S(=O)(Nc1ccc2c(c1)CCC2)c1ccc(Br)cc1,32.5%
23,C1=C(CCNc2ncnc3sc4c(c23)CCC4)CCCC1,97% (active)
24,O=C(CSc1nnc(SCC(=O)c2cccs2)s1)c1cccs1,96.8% (active)
25,Cc1ccccc1OCC1=NN2C(=N)/C(=C/c3ccc(Br)o3)C(=O)N=C2S1,51.2% (active)

row,Structure (SMILES),inhibition
1,CS(=O)(=O)Nc1ccc(/C=C/C(=O)NCCc2cccc(F)c2)cc1,52.3% (active)
2,COc1ccc(CC2CCN(S(=O)(=O)c3ccc(C#N)cc3)CC2)cc1,52.4% (active)
3,COc1ccc(N2C(=O)C3N=NN(Cc4cc(C)ccc4C)C3C2=O)cc1Cl (stereo not drawn),-29.4%
4,CN(Cc1cccc(C(F)(F)F)c1)C(=O)c1cn(Cc2ccccc2Cl)nn1,20.9%
5,O=c1ccc(-c2ccccc2)nn1Cc1cccc(Cl)c1,92.4% (active)
6,NC(=O)C1CCN(C(=O)CCc2ccsc2)CC1,90.9% (active)
7,Cc1ccc(C(=O)Nc2ccc(CN3CCN(C)CC3)c(C(F)(F)F)c2)cc1C#Cc1cnc2cccnn12,62.5% (active)
8,N#Cc1cccc(CSc2nnc(-c3cccc(Br)c3)o2)c1,5.74%
9,COc1ccc(-c2noc(CN3CCC(c4nc5ccccc5o4)CC3)n2)cc1,81.3% (active)
10,CC(C)c1ccc(NC(=O)c2ccc(-c3ccnn3C)c3ccoc23)cc1,77.8% (active)
11,Nn1ccc2nc3ccn(CCC4=CCCCC4)c(=O)c3cc2c1=O,85.4% (active)
12,C=C(C)CNC(=S)NN=C(C)c1ccc(Cl)s1,102% (active)
13,COc1ccc(-c2noc(CN3CCCC(OCc4ccccn4)C3)n2)cc1 (stereo not drawn),50.2% (active)
14,O=C(Nc1cccc([N+](=O)[O-])c1)C1COc2ccccc2O1 (stereo not drawn),97.2% (active)
15,CCCc1cc(=O)[nH]c(-n2nc(C)cc2NC(=O)Cc2ccc(OC)c(OC)c2)n1,98.9% (active)
16,NC(CCc1ccccc1)c1csc(Nc2nccc(C(F)(F)F)n2)n1 (stereo not drawn),50.5% (active)
17,COc1cccc(OC)c1OCCOc1ccc(C)cc1Br,76.4% (active)
18,Cc1ccc(F)cc1NC(=O)N1CCN(CCCOC(c2ccc(Cl)cc2)c2ccc(Cl)cc2)CC1,6.69%
19,COc1cccc(C2CC2C(=O)Nc2cnc(C3CC3)nc2)c1 (stereo not drawn),37.3%
20,O=C(COc1ccc([N+](=O)[O-])cc1)NCC1CCCCC1,-9.56%
21,NC(=O)CSc1nnc(SCc2ccc(Cl)c(Cl)c2)s1,24.1%
22,Cc1ccc(C(C)NC(=O)CN(C(=O)Cn2cnc(C)c2C)C(C)c2ccc(C)c(C)c2)cc1C (stereo not drawn),37.8%
23,CCCN(C)c1cc(Oc2ccc(C)cc2)ncn1,25.2%
24,COc1ccc(CN(C)C(=O)NCC2Cc3ccccc3O2)cc1 (stereo not drawn),-43.1%
25,CCCCSc1nnc2c(n1)OC=Nc1ccc(Br)cc1-2,82.3% (active)

row,Structure (SMILES),inhibition
1,C(=NNc1ccc2ccccc2n1)c1cccs1,39.2%
2,O=C1CC(Nc2ccc3c(c2)OCCCO3)C(=O)N1CCc1ccccc1F (stereo not drawn),53.9% (active)
3,O=c1cc(O)c2sc3nc(C4CC4)cc(C(F)(F)F)c3c2[nH]1,38.2%
4,N#Cc1ccc(CON=Cc2ccc(OC(F)F)cc2)cc1,-4.56%
5,Fc1ccccc1-c1nc(-c2ccc(Br)o2)no1,28.8%
6,O=C(O)c1ccc(F)c(COc2ccc(F)cc2)c1,18.4%
7,NS(=O)(=O)c1ccc2c(c1)CCN2Cc1cc(F)cc2c1OCOC2,3.61%
8,COC(=O)c1ccc(CN(Cc2sccc2C)C2CC2)o1,98.5% (active)
9,N#Cc1c(Cl)c(Cl)c(Cl)c(C#N)c1Cl,102% (active)
10,O=S(=O)(Nc1ccc2ccccc2c1)c1ccc(F)c(F)c1F,84.5% (active)
11,CCNC(=O)NC(=O)CSc1nnc(Nc2ccc(CC)cc2)s1,66.4% (active)
12,CCCc1cc(=O)[nH]c(-n2nc(C)cc2NC(=O)c2ccco2)n1,100% (active)
13,Fc1ccc(C2C=C3Oc4ccccc4N=C3NN2)cc1 (stereo not drawn),92.6% (active)
14,Cc1nonc1CN(C)C(=O)c1coc(COc2cccc(C(F)(F)F)c2)n1,22.3%
15,c1cncc(-c2nc(NC3CCCCCCC3)c3ccccc3n2)c1,39.2%
16,O=C(CCc1nnc(Cc2ccc(-c3ccccc3)cc2)o1)NCCc1ccccn1,50.7% (active)
17,CN(C)[C@@H]1C(=O)C(C(N)=O)=C(O)[C@@]2(O)C(=O)C3=C(O)c4c(O)cccc4[C@@](C)(O)[C@H]3C[C@@H]12,60.8% (active)
18,CC(=O)Nc1ccc(C(=O)NC2CCC3CCCCC3C2)cc1 (stereo not drawn),-37.5%
19,CCCc1cc(=O)[nH]c(-n2nc(C)cc2NC(=O)c2ccc(OCC)cc2)n1,100% (active)
20,Cc1ccc(-c2csc(NC(=O)c3c(C)noc3C)n2)s1,24.1%
21,CC(=NNC(N)=S)C12CC3CC(CC(C3)C1)C2,14.6%
22,Fc1ccc(-c2cc(CNc3nccc(C4CCCC4)n3)no2)cc1,44.8%
23,Cc1sc(NN=Cc2cccc(O)c2)nc1-c1ccccc1,94.2% (active)
24,CCC1CCc2nc(NC(=O)Cc3c(C)noc3C)sc2C1 (stereo not drawn),36.4%
25,O=C(C=Cc1cccs1)NC12CC3CC(CC(C3)C1)C2,inactive

row,Structure (SMILES),inhibition
1,Cn1ccnc1-c1nccn1Cc1ccc(CN2CCCC2)cc1,-4.25%
2,c1nc(NN=C2C3CC4CC(C3)CC2C4)c2c3c(sc2n1)CCC3,100% (active)
3,CC(C)[C@H](CNC(=O)[C@@H](NC(=O)c1cccc(-c2ccccc2)n1)[C@@H](C)O)B(O)O,23.9%
4,O=C(CCCc1ccc(Cl)cc1)N1CCCC(CO)(Cc2ccc(F)cc2F)C1 (stereo not drawn),18.9%
5,Cc1ccc(S(=O)(=O)NC(=O)c2ccccc2)cc1C(C)C,72.5% (active)
6,CC(C)(C)c1ccc(OCc2ccc(-c3nnco3)cc2)cc1,49.7%
7,CCc1c(C)nc(-n2nc(C)cc2NC(=O)c2ccc(C)c(C)c2)[nH]c1=O,42.5%
8,O=C(C=Cc1cccs1)c1cccs1,15.1%
9,O=C(NC1CCCC1)c1nc(-c2cccs2)no1,79.1% (active)
10,O=C(Nc1nncs1)c1ccc(C2CCCCC2)cc1,82.1% (active)
11,Oc1ccc(N=Nc2ccc3c(c2)OCO3)c2ccccc12,-28.6%
12,Clc1ccc(C(Cn2ccnc2)OCc2c(Cl)cccc2Cl)c(Cl)c1 (stereo not drawn),-47.1%
13,COc1ccc(CCN(Cc2ccc(C)o2)C(=O)CN(C(=O)c2ccccc2Cl)C2CC2)cc1OC,-5.97%
14,CCCCC(CC)CN1CNC(=S)NC1 (stereo not drawn),48.2%
15,CN(Cc1cccc(C(=O)Nc2cn(C)nn2)c1)CC1Cc2ccccc2O1 (stereo not drawn),86.5% (active)
16,CC(C)CNc1nn2cc(C(C)(C)C)nc2s1,43.8%
17,O=C(C1CCCC1)N1CCN(c2nc(-c3ccccc3Cl)nc3cc(Cl)ccc23)CC1,24.6%
18,c1cncc(-c2nc(N3CCCC4CCCCC43)c3ccccc3n2)c1 (stereo not drawn),-13.1%
19,O=C(NN=Cc1ccc(F)cc1)c1cc(C23CC4CC(CC(C4)C2)C3)[nH]n1,10.7%
20,C=C(C)CN(C)C(=O)c1coc(COc2ccc3c(c2)OCO3)n1,26.6%
21,CC1CCC(NC(=O)c2sccc2-n2cccc2)CC1 (stereo not drawn),87.7% (active)
22,CCCc1cccc(C)c1O,42.4%
23,Cc1ccc(C)c(-c2csc(NC(=O)c3cccs3)n2)c1,42.1%
